A short description of test [1]: Human pregnane X receptor (PXR) small molecule agonists, qHTS cell viability counter screen (AID 1346977). Note: nearly all actives have a fitted effect of over 50% in size. Note: potency is the fitted concentration of half-maximal effect. The gist of the method: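 Fluorescence read-out (CellTiter-Fluor) of viability in PXR-Luc HepG2 cells, multiplexed with the luciferase agonist read. Compounds in DMSO added after 5hr plating; 24hr total exposure at 37C, 5% CO2.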
Test [2] is described as follows: Caspase-3/7 induction in HepG2 cells by small molecules, qHTS assay (AID 1346978). Note: nearly all actives have a fitted effect of over 15% in size. Note: potency is the fitted concentration of half-maximal effect. In outline: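 Wild-type HepG2 cells (2,000/well) were settled 5 h at 37 C, 5% CO2, then exposed to compounds in DMSO for 17 h. Caspase-3/7 activity was read by luminescence 30 min after adding Caspase-Glo 3/7 reagent at room temperature.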
(In general: Quantitative high-throughput screening tests each substance at several concentrations.)

A short description of test [3]: Caspase-3/7 induction in CHO-K1 cells by small molecules, qHTS cell viability counter screen (AID 1346979). Note: nearly all actives have a fitted effect of over 35% in size. Note: potency is the fitted concentration of half-maximal effect. In outline: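 CHO-K1 wt, 1,500 cells/well; 5hr pre-incubation 37C/5% CO2; compound pin transfer (DMSO); 16hr exposure; CellTiter-Fluor added, 1hr, fluorescence read.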
A short description of test [4]: Caspase-3/7 induction in CHO-K1 cells by small molecules, qHTS assay (AID 1346980). Note: nearly all actives have a fitted effect of over 15% in size. Note: potency is the fitted concentration of half-maximal effect. The gist of the method: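 Wild-type cells were seeded at 1,500 per well and settled 5 hr at 37 C, 5% CO2, then exposed to DMSO-dissolved compounds for 17 hr. Caspase-Glo 3/7 reagent was added, and luminescence was read after 30min at room temperature.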
Test [5] is described as follows: Caspase-3/7 induction in HepG2 cells by small molecules, qHTS cell viability counter screen (AID 1346981). Note: nearly all actives have a fitted effect of over 30% in size. Note: potency is the fitted concentration of half-maximal effect. The gist of the method:
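Cell viability is measured as a cytotoxicity counter screen alongside the Caspase-Glo 3/7 readout in identical wells. Wild-type HepG2 cells are treated with test compounds for 16 hr at 37 C before CellTiter-Fluor addition and a 1-hr incubation.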

The target in test [6] is Nuclear receptor subfamily 1 group I member 2 (Homo sapiens) (UniProt O75469). In words: Human pregnane X receptor (PXR) small molecule agonists, qHTS assay (AID 1346982). Note: nearly all actives have a fitted effect of over 35% in size. Note: potency is the fitted concentration of half-maximal effect. The gist of the method: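 Cells: HepG2 stably carrying PXR-Luc. Medium held 5% charcoal-stripped FBS. Compounds in DMSO added after 5 hr plating, incubated 24 hr, then luminescence quantified with ONE-Glo.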
Chain of Nuclear receptor subfamily 1 group I member 2 (Homo sapiens) (O75469 whole entry, looked up): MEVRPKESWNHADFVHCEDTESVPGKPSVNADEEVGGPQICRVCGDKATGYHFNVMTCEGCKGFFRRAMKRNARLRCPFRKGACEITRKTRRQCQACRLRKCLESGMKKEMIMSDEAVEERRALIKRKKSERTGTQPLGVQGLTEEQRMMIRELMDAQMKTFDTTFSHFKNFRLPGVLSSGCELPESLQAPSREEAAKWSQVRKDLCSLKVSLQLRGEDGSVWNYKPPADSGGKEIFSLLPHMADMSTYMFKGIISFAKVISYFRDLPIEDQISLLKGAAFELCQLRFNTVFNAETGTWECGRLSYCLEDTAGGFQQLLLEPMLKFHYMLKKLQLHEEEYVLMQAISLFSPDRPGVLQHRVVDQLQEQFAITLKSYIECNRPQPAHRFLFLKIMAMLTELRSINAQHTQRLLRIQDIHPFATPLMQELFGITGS

In test [7] the target is Cytochrome P450 2D6 (Homo sapiens) (UniProt P10635). Put plainly: Cytochrome P450 Family 2 Subfamily D Member 6 (CYP2D6) small molecule antagonists: luciferase reporter qHTS assay (AID 1671196). Note: nearly all actives have a fitted effect of over 50% in size. Note: potency is the fitted concentration of half-maximal effect. In outline:
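Enzyme and proluciferin substrate were first combined with test chemical for 10 min at room temperature. Adding NADPH regeneration solution started a 1 h reaction, stopped with luciferin detection reagent and read by luminescence 20 min later.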

Test [8] concerns the target Nuclear receptor subfamily 1 group I member 2 (Rattus norvegicus) (UniProt Q9R1A7). Put plainly: Rat pregnane X receptor (rPXR) activation by small molecules, qHTS assay (AID 1346983). Note: nearly all actives have a fitted effect of over 20% in size. Note: potency is the fitted concentration of half-maximal effect. As to conditions: rPXR luciferase reporter cells, One-Glo luminescence, 24 h; max activation: stronger effect = higher value. The gist of the method:
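Cell-based rPXR luciferase reporter assay, 2,000 cells per well, rested 5hr at 37 C before compound addition in DMSO, then 24 hr at 37 C. One-Glo reagent was added and luminescence read after 30 min at room temperature.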

Test [9] addresses Nuclear receptor subfamily 1 group I member 2 (Homo sapiens) (UniProt O75469). In words: CYP3A4 induction through human pregnane X receptor (PXR) by small molecules, qHTS assay (AID 1346984). Note: nearly all actives have a fitted effect of over 40% in size. The gist of the method: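 Quantitative HTS in DPX-2 cells, i.e. HepG2 transfected with PXR response element and CYP3A4-promoter luciferase. Compounds in DMSO incubated 24hr at 37C; then P450-Glo CYP3A4 substrate, 3uM final, 3hr; One-Glo luminescence.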

Test [10] has the same target. In words: Human pregnane X receptor (PXR) activation by small molecules, qHTS assay (AID 1346985). Note: nearly all actives have a fitted effect of over 40% in size. The gist of the method:
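DPX-2 cells (HepG2 co-transfected with a PXR response element and a CYP3A4-promoter luciferase construct) were seeded at 2,000 per well, rested 5 hr at 37C, then exposed to DMSO-dissolved compounds for 24 hr. Activation was read as luciferase luminescence.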

Several values for one entry are separate records, joined by “and”; a condition that tells them apart may be missing. Equal entries are not always repeated. Records with an inconclusive call do not appear. More than one record can exist for a structure, and the calls need not agree. Activity calls are given as the source filed them. Calls come from the whole dose curve; as a rule, active = well fitted curve in the direction sought with a large enough effect in the repeat runs; inconclusive = weak or mixed curves; inactive = no such curve, though single readings can be large; an effect the other way counts as inactive or inconclusive.
% is set by controls: 0 for no effect and ±100 for the full control effect.

Chain of Cytochrome P450 2D6 (Homo sapiens) (P10635 whole entry, looked up): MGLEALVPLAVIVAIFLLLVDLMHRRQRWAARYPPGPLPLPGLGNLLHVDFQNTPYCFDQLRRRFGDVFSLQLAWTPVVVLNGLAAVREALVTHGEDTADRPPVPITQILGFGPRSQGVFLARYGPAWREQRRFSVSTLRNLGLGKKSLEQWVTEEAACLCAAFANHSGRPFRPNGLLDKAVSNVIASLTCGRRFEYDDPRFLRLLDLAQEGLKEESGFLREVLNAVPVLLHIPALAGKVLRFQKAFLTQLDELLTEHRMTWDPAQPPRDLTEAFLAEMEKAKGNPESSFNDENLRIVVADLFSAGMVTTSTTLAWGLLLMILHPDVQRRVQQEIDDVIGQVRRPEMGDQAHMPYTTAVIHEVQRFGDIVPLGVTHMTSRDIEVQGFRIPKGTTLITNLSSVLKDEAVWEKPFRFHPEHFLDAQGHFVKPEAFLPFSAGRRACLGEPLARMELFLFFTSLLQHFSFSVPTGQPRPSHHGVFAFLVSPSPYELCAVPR
Chain of Nuclear receptor subfamily 1 group I member 2 (Rattus norvegicus) (Q9R1A7 whole entry, looked up): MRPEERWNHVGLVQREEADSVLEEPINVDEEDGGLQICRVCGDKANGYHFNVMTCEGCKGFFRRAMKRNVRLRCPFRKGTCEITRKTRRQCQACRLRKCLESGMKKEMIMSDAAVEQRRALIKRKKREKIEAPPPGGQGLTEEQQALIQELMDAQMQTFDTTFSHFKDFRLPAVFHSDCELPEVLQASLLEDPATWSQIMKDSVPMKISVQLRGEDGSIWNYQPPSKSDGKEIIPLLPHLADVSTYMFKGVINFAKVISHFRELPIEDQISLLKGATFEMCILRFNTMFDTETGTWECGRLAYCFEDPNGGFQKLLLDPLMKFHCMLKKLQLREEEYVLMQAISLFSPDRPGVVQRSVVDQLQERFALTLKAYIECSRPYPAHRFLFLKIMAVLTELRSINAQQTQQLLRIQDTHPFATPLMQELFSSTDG

Consider `O=[N+]([O-])c1cc(N(CCO)CCO)ccc1NCCO`, for which the Potency in [1] was 30.6 µM (active); in test [3], 27.3 µM (active) and 30.6 µM (active); in test [5], 30.6 µM (active) and 48.6 µM (active); in test [7], 39.8 µM (active) and 31.7 µM (active). For the same compound, the Potency result in test [2], in test [4] and in test [6] was “inactive” in each case.

`CCCCCCCCCCCCOCC1CO1` (stereo unspecified): the Potency entry in test [1], in [2], in test [3], in test [4], in [5] and in test [6] was “inactive” each time. In addition, the Potency entry in [7] is “inactive”.

With `O=C(Cl)c1c(Cl)c(Cl)c(C(=O)Cl)c(Cl)c1Cl`, the Potency result in test [1], in [2], in test [3], in test [4], in test [5] and in test [6] was “inactive” in each case. For the same compound, the Potency in test [7] was 89.4 µM (active).

`CCCCCCCCCCCCN`: the Potency entry in test [1] was “inactive and 30.6 µM (active)”; in [2], “inactive and 61.1 µM (active)”; in [3] it was “inactive and 30.6 µM (active)”; in test [7], 16 µM (active) and 2.24 µM (active) and 8.09 µM (active). Besides, the Potency result in test [4], in [5] and in test [6] was “inactive” throughout.

On to `O=S(=O)(Oc1ccc(Cl)cc1Cl)c1ccccc1`, for which the Potency result in [1], in test [2], in test [3], in [4] and in test [5] was “inactive” throughout. Also, the Potency in [6] is 49.4 µM (active) and 54.5 µM (active); in test [7], 64.4 µM (active) and 63.3 µM (active).

Consider `Cc1ccc(C(=O)O)o1`, for which the Potency entry in [1], in test [2], in test [3], in test [4], in test [5] and in [6] was “inactive” throughout. The Potency entry in test [7] is “inactive”.

`CC(C)(CO)COC(=O)C(C)(C)CO`: the Potency result in test [1], in test [2], in [3], in test [4], in [5] and in [6] was “inactive” throughout. Also, in test [7], the Potency result was “inactive”.

Take `NCCc1ccc(O)c(O)c1`: the Potency in [1] is 30.7 µM (active); in test [3], 61.3 µM (active) and inactive; in test [5], 68.8 µM (active) and inactive; in test [7] it was 63.5 µM (active) and inactive. The Potency result in test [2], in [4] and in test [6] was “inactive” in each case.

For `CCCCCCOC(C)=O`, the Potency result in test [1], in [2], in [3], in test [4], in test [5] and in [6] was “inactive” in each case. Further, the Potency result in test [7] was “inactive”.

Regarding `CCCCC(CC)COC(=O)CCCCCCCC(=O)OCC(CC)CCCC` (stereo unspecified), the Potency entry in test [1], in [2], in test [4] and in [5] was “inactive” each time. Besides, the Potency in test [3] is 43.3 µM (active) and inactive; in test [6], 24.3 µM (active) and inactive; in test [7], 71 µM (active) and inactive.

With `C/C=C(C)/C=C/C=C(C)C`, the Potency result in [1], in test [2], in test [4], in test [5] and in test [7] was “inactive” each time. For the same compound, the Potency in test [6] is 60.4 µM (active) and 27.3 µM (active).

For `COC(=O)Nc1nc2ccc(Sc3ccccc3)cc2[nH]1`, the Potency entry in test [1], in test [2], in test [5] and in test [7] was “inactive” in each case. The Potency was 30.6 µM (active) and 10.6 µM (active) in test [3]; 54.5 µM (active) in test [4]; 1.26 µM (active) in test [8].

Take `CC1=CC[C@H]2C[C@@H]1C2(C)C`: the Potency entry in test [1], in [2], in test [3], in test [4], in test [5] and in [6] was “inactive” each time. Besides, the Potency result in test [7] is “inactive”.

As for `NCc1cccc(CN)c1`, the Potency entry in test [1], in test [2], in test [3], in test [4] and in test [5] was “inactive” each time. The Potency in test [7] is 580 nM (active) and 35.6 µM (active).

For the compound `C=C(C)C(=O)OCCCCCC`, the Potency entry in [1], in test [2], in [3], in test [4], in test [5] and in [6] was “inactive” each time. For the same compound, in test [7], the Potency result was “inactive”.

With `O=C(c1ccc(O)cc1)c1ccc(O)cc1O`, the Potency result in test [1], in [2], in test [3], in test [4] and in test [5] was “inactive” throughout. Further, the Potency in test [6] is 61.8 µM (active) and 48.6 µM (active); in [7], 36 µM (active) and 35.6 µM (active).

Consider `C=CC(=O)OCCCCCCCC(C)C`, for which the Potency entry in test [1], in test [2], in test [3], in test [4], in [5] and in test [6] was “inactive” throughout. Further, the Potency result in test [7] was “inactive”.

Regarding `CS(=O)(=O)Nc1ccc([N+](=O)[O-])cc1Oc1ccccc1`, the Potency entry in test [2] and in [4] was “inactive” throughout. For the same compound, the Potency in test [3] was 54.5 µM (active); in test [5] it was 54.5 µM (active) and 29.8 µM (active). For the same compound, the max activation in [8] is -5.28% (inactive).

Consider `O=C1N=C(O)CN1/N=C/c1ccc(-c2ccc([N+](=O)[O-])cc2)o1`, for which the Potency in test [1] was 27.3 µM (active) and 23.7 µM (active); in test [3] it was 54.5 µM (active) and 26.6 µM (active); in test [5], 48.6 µM (active). In addition, the Potency entry in [2] and in test [4] was “inactive” throughout. For the same compound, in [8], the max activation was -4.97% (inactive).

In the case of `C=C1CC[C@H](O)CC1=C/C=C1\CCC[C@]2(C)[C@@H]([C@H](C)/C=C/[C@H](C)C(C)C)CC[C@@H]12`, the Potency result in test [1] and in [2] was “inactive” in each case. The Potency is 54 µM (active) and 48.6 µM (active) in test [3]; 34.1 µM (active) and 30.6 µM (active) in test [6]. In addition, the max activation in [8] is -1.33% (inactive). Besides, the call in [9] and in test [10] was inactive.

With `CCOC(=O)/C=C\C(=O)OCC`, the Potency entry in [1], in test [2], in test [3], in [4], in [5] and in test [6] was “inactive” throughout. In test [7], the Potency entry was “inactive”.

As for `COC(=O)c1ccc(C(=O)OC)cc1`, the Potency is 7.08 µM (active) and inactive in test [1]; 9.82 µM (active) and inactive in test [2]; 780 nM (active) and inactive in [3]; 2.2 µM (active) and inactive in [6]. Further, the Potency result in test [4], in test [5] and in [7] was “inactive” in each case.

On to `Nc1c(S(=O)(=O)O)cc(Br)c2c1C(=O)c1ccccc1C2=O`, for which the Potency is 31.3 µM (active) and 27.3 µM (active) in test [1]; 48.6 µM (active) in [3]; “inactive and 48.6 µM (active)” in test [5]; “inactive and 48.6 µM (active)” in test [6]. Moreover, the Potency entry in test [2], in test [4] and in test [7] was “inactive” throughout.

Regarding `CCOC(=O)[C@H](CCc1ccccc1)N[C@@H](C)C(=O)N1Cc2ccccc2C[C@H]1C(=O)O`, the Potency result in test [1], in test [2], in test [4], in test [5] and in test [7] was “inactive” each time. For the same compound, the Potency in test [6] was 30.9 µM (active) and 11.9 µM (active). The max activation in [8] was -0.751% (inactive). In addition, the compound was classed as inactive in test [9] and in [10].

As to `NC(=O)NNc1ccccc1`, the Potency result in [1], in test [2], in test [3], in test [4] and in test [5] was “inactive” in each case. Also, the max activation in test [8] is -0.925% (inactive) and 0.997% (inactive).

(Values after PubChem BioAssay (Tox21).)
